Mdm2 MdmX PPI: inhibitors of human Mdm2/MdmX interaction; SaOS-2 split-luciferase Mdm2/MdmX complementation, luminescence; inhibition, % at 8 µM; 3% of 330,000 active; AID 485346;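 active = inhibition of at least 50% at 8 µM in the primary screen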
Jurkat NFkB inh: lowers PMA/ionomycin-induced NF-kB signal in Jurkat cells. PMA/ionomycin-induced NF-kB luciferase reporter, luminescence. 0.53% of 330,000 active. inhibition, % at 4 µM; in the data active = inhibition above about 50%
697 NFkB inh: inhibitors of the PMA/ionomycin-induced NF-kB reporter in 697 B cells; 697 B-cell NF-kB luciferase reporter, 16 h; 0.33% of 330,000 active; inhibition, % at 4 µM; in the data active = inhibition above about 35%
CSC inhib: blocks cancer stem cells | 1.1% of 300,000 active | inhibition, % at 7.5 µM | cancer stem cell-like cells viability, luminescence; in the data active = inhibition above about 75%; tested in HMLE shEcad cells
Gli-Sufu antag: blocks Gli-Sufu signaling in a luciferase reporter; Sufu-KO-LIGHT fibroblasts, Gli luciferase reporter luminescence; inhibition, % at 5 µM; 0.74% of 340,000 active; AID 588413;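 active = inhibition above about 55%, limit read from the data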;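 note: 0% = DMSO-treated cells and 100% = wells with medium but no cells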
Beta cell apopt: beta cell apoptosis inhibition. INS-1E cytokine-induced death, ATP luminescence, 48 h; percent of positive-control rescue, neutral wells zero. protection from apoptosis, % (concentration not given with the values). 0.8% of 300,000 active;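 active = Every replicate reaches about 75%, or at least half do and their mean reaches it too, limit read from the data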;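 note: 0% = cytokine-treated negative control wells and 100% = positive control rescue; higher means more ATP so stronger rescue from cytokine killing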
Jurkat NFkB conf: lowers PMA/ionomycin-induced NF-kB signal in Jurkat cells; shares compounds with Jurkat NFkB inh; AID 435020; inhibition, % at 4 µM; 27% of 2,700 active; Jurkat NF-kB luciferase, 16 h;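 active = inhibition reaching about 45% at 4 µM in either replicate, limit read from the data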;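 note: plate controls were PMA/ionomycin stimulated DMSO wells for no effect and unstimulated DMSO wells for full effect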
697 NFkB conf: lowers PMA/ionomycin-induced NF-kB signal in 697 B cells; shares compounds with 697 NFkB inh; 697 B-cell NF-kB luciferase, 16 h; AID 449746; 35% of 2,000 active; inhibition, % at 4 µM; in the data active = inhibition mostly above about 28%, no sharp cut-off; inactive = mostly below about 22%
* = called active by the depositor. An excerpt weighted towards active compounds, which were near 4.5% of everything screened.

How did COc1cccc(OC)c1C(=O)Nc1ccncc1 do in these assays?
Mdm2 MdmX PPI: -13.2; Jurkat NFkB inh: -3.6; 697 NFkB inh: -19.8; CSC inhib: -6.7; Gli-Sufu antag: 1.9; Beta cell apopt: -2.4

How did CC(C)C1Cc2c(sc3c2c(=O)n(-c2ccccc2)c2n[nH]c(=S)n32)CO1 (centres undefined) do in these assays?
Mdm2 MdmX PPI: 21.6; Jurkat NFkB inh: 0.5; 697 NFkB inh: 20.3; CSC inhib: -2.7; Gli-Sufu antag: -0.3; Beta cell apopt: 6.0

How did O=C(CCN1C(=O)c2ccccc2C1=O)Nc1ccc(-c2nc3ccccc3s2)cc1 do in these assays?
Mdm2 MdmX PPI: -110.2; Jurkat NFkB inh: -165.5; 697 NFkB inh: -294.4; CSC inhib: 15.5; Gli-Sufu antag: -80.9; Beta cell apopt: 11.3; Jurkat NFkB conf: -94.7; 697 NFkB conf: -126.2

What do the screens show for `Oc1c(Cl)cc(Cl)cc1/C=C/c1ccc2cccc(O)c2n1`?
Mdm2 MdmX PPI: 48.0; Jurkat NFkB inh: 2.5; 697 NFkB inh: -17.5; CSC inhib: 15.0; Gli-Sufu antag: 40.5; Beta cell apopt: 16.6

Results for Cc1sc2ncnc(N3CCN(CCOc4ccc(Cl)cc4)CC3)c2c1C ?
Mdm2 MdmX PPI: 6.6; Jurkat NFkB inh: 57.0*; 697 NFkB inh: 55.6*; CSC inhib: 83.1*; Gli-Sufu antag: 74.0*; Beta cell apopt: 103.1*; Jurkat NFkB conf: 46.3; 697 NFkB conf: 35.2*

What do the screens show for `Cc1ccc(CN=C2Nc3ccccc3CS2)cc1`?
Mdm2 MdmX PPI: -158.6; Jurkat NFkB inh: -170.8; 697 NFkB inh: -208.3; CSC inhib: 14.8; Gli-Sufu antag: -157.4; Beta cell apopt: 5.8; Jurkat NFkB conf: -80.3

How did CCCCCc1ccc(C(=O)CCC(=O)OCC(=O)N(CC)c2c(N)n(Cc3ccccc3)c(=O)[nH]c2=O)cc1 do in these assays?
Mdm2 MdmX PPI: 11.0; Jurkat NFkB inh: 7.9; 697 NFkB inh: -21.2; Gli-Sufu antag: -13.6

Results for Cc1nc(NC(=O)c2csc3ccccc23)sc1C ?
Mdm2 MdmX PPI: -201.9; Jurkat NFkB inh: -164.7; 697 NFkB inh: -145.3; CSC inhib: 33.6; Gli-Sufu antag: -63.6; Beta cell apopt: 23.9; Jurkat NFkB conf: -128.8

What do the screens show for `COc1cc2nc(NC(=O)c3ccccc3)sc(=O)c2cc1OC`?
Mdm2 MdmX PPI: 12.0; Jurkat NFkB inh: 82.2*; 697 NFkB inh: 42.6*; Gli-Sufu antag: -10.6; Jurkat NFkB conf: 89.4*; 697 NFkB conf: 54.2*

How did Cc1ccc(C(C(=O)NC(C)(C)C)N(CC2CCCO2)C(=O)c2csnn2)cc1 (centres undefined) do in these assays?
Mdm2 MdmX PPI: -7.6; Jurkat NFkB inh: 3.2; 697 NFkB inh: 5.2; CSC inhib: 1.4; Gli-Sufu antag: 10.8; Beta cell apopt: 3.2

How did CCCc1c(O)nc(SC2CC(=O)N(c3ccc(C)c(Cl)c3)C2=O)[nH]c1=O (centres undefined) do in these assays?
Mdm2 MdmX PPI: 15.7; Jurkat NFkB inh: -10.6; 697 NFkB inh: 6.6; CSC inhib: -5.3; Gli-Sufu antag: 3.1; Beta cell apopt: -1.4

What do the screens show for `COc1ccc2oc(C(=O)N3CCc4ccccc43)c(C)c2c1`?
Mdm2 MdmX PPI: -95.5; Jurkat NFkB inh: -225.9; 697 NFkB inh: -383.0; CSC inhib: 32.3; Gli-Sufu antag: -144.2; Beta cell apopt: 17.3; Jurkat NFkB conf: -76.7; 697 NFkB conf: -499.3

How did O=C(COC(=O)c1ccc(S(=O)(=O)N2CCOCC2)cc1)Nc1ccccc1OC(F)F do in these assays?
Mdm2 MdmX PPI: -1.8; Jurkat NFkB inh: 18.4; 697 NFkB inh: 2.3; CSC inhib: -0.4; Gli-Sufu antag: -6.6; Beta cell apopt: -2.1

How did COc1ccc(C2c3c(-c4ccccc4O)n[nH]c3C(=O)N2CCc2ccc(OC)c(OC)c2)cc1 (centres undefined) do in these assays?
Mdm2 MdmX PPI: 30.0; Jurkat NFkB inh: -25.2; 697 NFkB inh: 1.8; CSC inhib: -16.8; Gli-Sufu antag: -16.9; Beta cell apopt: 18.0

What do the screens show for `COc1ccc(-c2cc3nc4n(c(=O)c3s2)CCCCC4)cc1`?
Mdm2 MdmX PPI: -78.7; Jurkat NFkB inh: -172.7; 697 NFkB inh: -267.4; CSC inhib: 32.5; Gli-Sufu antag: -86.1; Beta cell apopt: -1.1; Jurkat NFkB conf: -120.2; 697 NFkB conf: -322.1

Results for Cc1cc(C(=O)NC2CCCc3c2cnn3-c2ccc(C)c(C)c2)n(C)n1 (centres undefined) ?
Mdm2 MdmX PPI: 17.8; Jurkat NFkB inh: 62.2*; 697 NFkB inh: 49.4*; CSC inhib: 13.4; Gli-Sufu antag: 81.2*; Beta cell apopt: 110.2*; Jurkat NFkB conf: 79.7*; 697 NFkB conf: 102.2*

What do the screens show for `C/C(=N\Nc1cccc2cccnc12)c1ccc[nH]1`?
Mdm2 MdmX PPI: -317.1; Jurkat NFkB inh: -215.7; 697 NFkB inh: -146.8; CSC inhib: 22.9; Gli-Sufu antag: -117.3; Beta cell apopt: -2.3; Jurkat NFkB conf: -1.6

How did CC(C)c1ccc(-c2nnn(CCC(=O)O)n2)cc1 do in these assays?
Mdm2 MdmX PPI: 15.5; Jurkat NFkB inh: 60.2*; 697 NFkB inh: 70.5*; CSC inhib: -8.9; Gli-Sufu antag: 40.2; Beta cell apopt: 1.7; Jurkat NFkB conf: 62.0*; 697 NFkB conf: 70.0*

What do the screens show for `COc1cccc(-c2cc(C(F)(F)F)nc(-n3ccc([N+](=O)[O-])n3)n2)c1`?
Mdm2 MdmX PPI: -11.9; Jurkat NFkB inh: 4.5; 697 NFkB inh: 15.0; CSC inhib: -3.9; Gli-Sufu antag: 14.7; Beta cell apopt: -4.1

Results for O=C(Nc1ccc2ccccc2c1)c1ccc(Cl)cc1 ?
Mdm2 MdmX PPI: -125.9; Jurkat NFkB inh: -215.3; 697 NFkB inh: -475.6; CSC inhib: 0.9; Gli-Sufu antag: -113.0; Jurkat NFkB conf: -126.3; 697 NFkB conf: -486.0

What do the screens show for `O=C(NCCCn1cccn1)C1CCC(=O)N(CCc2ccccc2)C1` (centres undefined)?
Mdm2 MdmX PPI: 12.8; Jurkat NFkB inh: 5.6; 697 NFkB inh: 14.7; CSC inhib: -4.6; Gli-Sufu antag: 1.8; Beta cell apopt: -6.6

What do the screens show for `CCS(=O)(=O)N1CCC(C(=O)Oc2ccc(Cl)cc2)CC1`?
Mdm2 MdmX PPI: 11.4; Jurkat NFkB inh: 2.4; 697 NFkB inh: 16.1; CSC inhib: 5.2; Gli-Sufu antag: 20.3; Beta cell apopt: 1.1

Results for Oc1cccc2ccc(/C=C/c3cccs3)nc12 ?
Mdm2 MdmX PPI: -30.8; Jurkat NFkB inh: -189.0; 697 NFkB inh: -176.7; CSC inhib: 53.3; Gli-Sufu antag: 6.7; Beta cell apopt: 21.7; Jurkat NFkB conf: -145.7

How did O=C(c1cc(-c2ccc(Cl)cc2Cl)on1)N1CCOCC1 do in these assays?
Mdm2 MdmX PPI: -25.0; Jurkat NFkB inh: -122.8; 697 NFkB inh: -293.4; CSC inhib: -9.4; Gli-Sufu antag: -125.6; Beta cell apopt: -3.3; 697 NFkB conf: -186.1

How did Fc1ccc(Cn2c(-c3cscn3)nc3ccccc32)c(Cl)c1 do in these assays?
Mdm2 MdmX PPI: 35.6; Jurkat NFkB inh: -1.5; 697 NFkB inh: -0.3; CSC inhib: -1.9; Gli-Sufu antag: -10.2

Results for COc1ccc(/C=C2\SC(=S)N(CCCC(=O)Nc3ccc(C(=O)O)cc3)C2=O)cc1OC ?
Mdm2 MdmX PPI: 7.8; Jurkat NFkB inh: -20.1; 697 NFkB inh: 26.3; CSC inhib: 20.1; Gli-Sufu antag: 4.2; Beta cell apopt: -1.8
